Values joined by “and” are separate entries in the source; they are usually repeats but may differ in a detail not shown here. Identical values can stand only once. Inconclusive results are not listed. Active and inactive are the calls of the source. The call rests on the fitted dose curve; in most records, active means well fitted curve in the direction sought with a large enough effect; inconclusive means small, poorly fitted or top-dose-only effect, or another doubt; inactive means no such curve, though single readings can be large or run the other way.
assay: qHTS Assay for Identifying Gametocytocidal Compounds (AID 743244);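 further: actives lower the fluorescent signal which means gametocytes are killed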; conditions: P. falciparum 3D7 stage III-V gametocytes, alamarBlue, 72 h; max response: hits give low values
In short: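 Late gametocytes (III–V), P. falciparum 3D7; 72 h drug, then 24 h alamarBlue; resazurin reduction read by fluorescence.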
On the % scale 0 is the no-effect control and ±100 the full control effect.

**Q.** With CCN(CC)C(=O)Nc1ccc(OCC(O)CNC(C)(C)C)c(C(C)=O)c1 (stereo unspecified) as the compound, how does the max response read?
**A.** -3.18% (inactive)

**Q.** For C/C(=C(\CCOP(=O)(O)O)SC(=O)c1ccccc1)N(C=O)Cc1cnc(C)nc1N, which max response is on record?
**A.** 7.95% (inactive)

**Q.** For NS(=O)(=O)c1cc2c(cc1C(F)(F)F)NC(Cc1ccccc1)NS2(=O)=O (stereo unspecified), which max response is on record?
**A.** 5.19% (inactive)

**Q.** For CCCCN1CCCC[C@H]1C(=O)Nc1c(C)cccc1C, which max response is on record?
**A.** 12.1% (inactive)

**Q.** Which max response does the source give for O=c1cc[nH]c(=O)[nH]1 here?
**A.** 17% (inactive)

**Q.** For Cc1ccc2nc(N)[nH]c(=O)c2c1Sc1ccncc1, which max response is on record?
**A.** -4.42% (inactive)

**Q.** Which max response does the source give for C[C@]12CC[C@@H]3c4ccc(O)cc4CC[C@H]3[C@@H]1CC[C@@H]2OC(=O)CCC1CCCC1 here?
**A.** -9.98% (inactive) and 14% (inactive)

**Q.** Which max response does the source give for O=C1O[C@H](CO)[C@@H](O)[C@H](O)[C@H]1O here?
**A.** -3.17% (inactive)

**Q.** For CCC(=O)Nc1ccc(O)cc1, which max response is on record?
**A.** 7.2% (inactive)

**Q.** For OCC(CO)N[C@H]1C[C@](O)(CO)[C@@H](O)[C@H](O)[C@H]1O, which max response is on record?
**A.** 7.19% (inactive)

**Q.** For C[C@H](NC(CCc1ccccc1)C(=O)O)C(=O)N1CCC[C@H]1C(=O)O (stereo partly specified), which max response is on record?
**A.** 7.34% (inactive)

**Q.** For NC(=O)NC(=O)Cc1ccccc1, which max response is on record?
**A.** 3.39% (inactive)

**Q.** With c1ccc2c(CC3=NCCN3)cccc2c1 as the compound, how does the max response read?
**A.** 1.75% (inactive) and 3.04% (inactive) and -11% (inactive)

**Q.** With c1ccc(CN(CC2=NCCN2)c2ccccc2)cc1 as the compound, how does the max response read?
**A.** -10.1% (inactive)

**Q.** For CCn1cc(C(=O)O)c(=O)c2cnc(N3CCNCC3)nc21, which max response is on record?
**A.** 12.2% (inactive)

**Q.** Which max response does the source give for COc1cc(C)c(Cc2cnc(N)nc2N)cc1OC here?
**A.** -2.96% (inactive)

From PubChem BioAssay (NCATS)
